Only some compounds are listed: those with a hit (about 17% of all), similar ones and a draw of the others.
HT1080NT lethal: kills 2HG-producing HT-1080-NT fibrosarcoma cells. HT-1080-NT fibrosarcoma viability, CellTiter-Glo ATP luminescence, 48 h. Potency, µM (top dose mostly 46.1 µM), most hits filed as cytotoxic. hit rate 1.6% among 360,000. AID 686970;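 also: NT is the 2HG producing partner of a matched IDH1 knockdown line; nearly all actives have a fitted effect of over 55% in size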
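A 48-hour cytotoxicity screen used HT-1080-NT cells plated 2 hours before compound delivery. ATP-based CellTiter-Glo luminescence measured viability, normalized to DMSO and no-cell controls.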
HT1080 IDH1KD tx: kills HT-1080 cells with IDH1 knockdown | Potency, µM (titrated, usually from 46.1 µM), hits mostly cytotoxic | HT-1080 IDH1 knockdown viability, ATP luminescence, 48 h | hit rate 2% among 360,000
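Assay cells: HT-1080 with IDH1 knockdown, 750 per well, RPMI/5% FBS. Exposure: 48 h at 37 °C following 2 h pre-incubation. Read: CellTiter-Glo luminescence; fitted concentration-response, curve class assigned.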
TGFb inhibitor: inhibitors of TGF-b signaling. Potency, µM (doses to about 46.1 µM), actives largely listed as inhibitors. hit rate 1.2% among 410,000. HepG2 CAGA-GFP TGF-b/SMAD3 reporter, GFP fluorescence, 18 h; TGF-beta stimulated, 500 pg/mL final. AID 588855; also: nearly all actives have a fitted effect of over 65% in size
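Read-out: total well GFP (ex488/em500-530) summed from mean per-cell fluorescence. Cells: HEPG2 CAGA-GFP, 1% FBS DMEM, 18 h at 37 degrees C with 500 pg/mL final TGF-beta. Unstimulated wells served as the full-inhibition control; stimulated DMSO wells = 0%.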
DT40 TDP1 CPT: DT40-hTDP1 cell growth loss with CPT. chicken DT40 Tdp1-/-;hTDP1 cells + 20 nM CPT, ATP luminescence, 48 h. Potency, µM (titrated, usually from 46.2 µM), most hits filed as inhibitors. AID 686979. hit rate 12% among 420,000; also: nearly all actives have a fitted effect of over 55% in size
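Chicken DT40 Tdp1-/- cells stably complemented with human TDP1 were seeded at 400 cells/well in medium containing 20 nM camptothecin, exposed to pin-transferred compounds, and grown at 37 °C for at least 48 hr. Viability was read as ATP luminescence.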
HepG2 viability: counter-screen for TGF-b inhibitors: cytotoxicity in HepG2 cells | HepG2 CAGA-GFP viability, ATP luminescence, 18 h | hit rate 0.76% among 410,000 | Potency, µM (doses to about 46.1 µM), most hits filed as cytotoxic | AID 588856
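CellTiter-Glo luminescence gave cytotoxicity after 18 hours at 37 degrees C. The cells were HepG2 CAGA-GFP in 1% FBS DMEM, stimulated with 500 pg/mL TGF-beta after compound addition. %Activity was normalised to no-cell wells (complete cell-killing) and DMSO (no toxicity), and curves were fitted and classified.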
TDP1 cell noCPT: qHTS for Inhibitors of human tyrosyl-DNA phosphodiesterase 1 (TDP1): qHTS in cells in absence of CPT; DT40 Tdp1-/- hTDP1 cells, no CPT, ATP luminescence, 48 h; Potency, µM (doses to about 46.2 µM), hits mostly inhibitors; hit rate 15% among 420,000; AID 686978, 2013; also: nearly all actives have a fitted effect of over 55% in size
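Compound effects on proliferation are scored in DT40 Tdp1-/-;hTDP1 cells in the absence of CPT. ATP levels (CellTiter-Glo luminescence) are recorded after a ≥48 hr, 37 °C incubation.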
Hits are given with their value; i = inactive; ? = inconclusive; nt = no result shown; [ ] = another dose, or the depositor's remark. Calls follow the shape of the dose curve; as a rule, active = well fitted curve in the direction sought with a large enough effect; inconclusive = small, poorly fitted or top-dose-only effect, or another doubt; inactive = no such curve, though single readings can be large; an effect the other way counts as inactive or inconclusive.

SMILES | HT1080NT lethal | HT1080 IDH1KD tx | TGFb inhibitor | DT40 TDP1 CPT | HepG2 viability | TDP1 cell noCPT
COC(=O)c1c(NC(NC(=O)c2ccccc2)(C(F)(F)F)C(F)(F)F)sc2c1CCN(C)C2 | i | i | i | ? | i | ?
CCc1ccc2oc(C(=O)Nc3sc4c(c3C(=O)NC)CCCC4)cc(=O)c2c1 | nt | nt | i | i | i | i
O=C(N=C1SC2CS(=O)(=O)CC2N1c1ccccc1C(F)(F)F)C1CCCO1 (configuration not stated) | i | i | i | i | i | i
O=C(COC(=O)Cn1cc(C(F)(F)F)ccc1=O)Nc1ccc(Br)cc1F | i | i | i | i | i | i
Cc1ccc(C(=O)N(C)CCOc2ccccc2)cc1S(=O)(=O)N1CCCCC1 | i | i | ? | 18µM | i | ?
COc1ccc(-n2ccn(CC(=O)Nc3ccc(C)cc3C)c(=O)c2=O)cc1 | nt | nt | i | i | i | i
CCC1(CC)NC(=O)N(CC(=O)OCC(=O)Nc2ccc(F)c(F)c2F)C1=O | i | i | i | i | i | i
CCc1c(C)nc2ncnn2c1N1CCCC(C(=O)NCCc2ccc(OC)cc2)C1 (configuration not stated) | i | ? | i | ? | i | ?
CCOC(=O)c1oc2ccc(S(=O)(=O)n3nc(-c4ccc(C)cc4)cc3N)cc2c1C | i | i | ? | 12µM | i | 16µM
O=C(c1ccccc1)c1ccc(C(=O)N2CCN(c3ccccc3O)CC2)cc1 | i | i | i | 25.9µM | i | 11.6µM
CCN1CCN(c2ccc(S(=O)(=O)N3CCCCC3)cc2NC(=O)c2cc3ccccc3o2)CC1 | i | i | i | ? | i | 16µM
CS(=O)(=O)N1CCN(/[N+]([O-])=N/Oc2ccc([N+](=O)[O-])cc2[N+](=O)[O-])CC1 | nt | nt | ? | nt | i | nt
O=C(Nc1ccc(Nc2ccccc2)cc1)c1ccco1 | i | ? | i | 20.6µM | i | 20.6µM
COc1cc(CN(C)C(=O)C2CCN(S(=O)(=O)c3cccs3)CC2)ccc1OC(F)F | i[9.24 µM] | i | i | ? | i | ?
COCCN1C(=O)CCC1(C)C(=O)NC1CCCCC1 (configuration not stated) | ? | i | i | i | i | i
O=C(CC(c1ccccc1)c1ccccc1)Nc1ccc(C(=O)O)cc1 | i | i | i | i | i | i
Cc1cccc(Cn2nc(C)c(NC(=O)c3ccc(F)cc3)c2C)c1 | i | i | i | i | i | ?
COc1ccc(C(=O)Oc2ccc3ccc(=O)oc3c2)cc1 | i | i | i | i | i | i
CCOc1ccc(-c2cc(C(=O)Nc3cc(OC)c(OC)c(OC)c3)[nH]n2)c(C)c1 | i | ? | i | ? | i | ?
CCn1c(-c2ccccc2F)nc2cc(NC(C)=O)cc(C(=O)N(C)Cc3cn(C)nc3C)c21 | nt | nt | nt | i[9.04 µM] | nt | i
CC(=O)Nc1ccc(S[C@@H](CCN2CC[C@H](C(C)(C)C)CCC2=O)c2ccccc2)cc1 | i | ? | ? | 21µM | i | 18µM
CC1CN(S(=O)(=O)c2ccc(C(=O)Nc3nnc(-c4ccc5c(c4)CCCC5)o3)cc2)CC(C)O1 (configuration not stated) | i | i | ? | 6.5µM | i | 12µM
Cc1ccc(F)cc1NC(=O)CSc1nc(Nc2ccccc2)nc(N2CCOCC2)n1 | i | i | i | ? | i | ?
CCOC(=O)N1CCN(C(=O)COc2cc(=O)n(C)c3ccccc23)CC1 | i | i | i | i | i | i
O=C(c1cccc(S(=O)(=O)N2CCOCC2)c1)N1CCCC(C(F)(F)F)C1 (configuration not stated) | i | i | i | i | i | i
SMILES | HT1080NT lethal | HT1080 IDH1KD tx | TGFb inhibitor | DT40 TDP1 CPT | HepG2 viability | TDP1 cell noCPT
O=C(NCC1CCCO1)C(c1cccs1)N(Cc1cccs1)C(=O)Cn1nnc(-c2cccs2)n1 (configuration not stated) | i | i | i | 16µM | i | 18µM
O=C(NCc1ccc(F)cc1)c1cc(C2CCCCN2S(=O)(=O)c2ccc(F)cc2F)on1 (configuration not stated) | i | i | i | 23µM | i | ?
O=C(Cc1ccc(F)cc1)Nc1nnc(-c2ccc(F)cc2)o1 | i | i | i | 23µM | i | ?
Cc1oc(-c2ccccc2F)nc1Cn1c(SCc2cccc(C(F)(F)F)c2)nc2ccncc21 | nt | nt | ? | ? | i | ?
CC(C)CC(C(=O)NCC1CCN(Cc2ccc(F)cc2)CC1)N1Cc2ccccc2C1=O (configuration not stated) | nt | nt | i | 23µM | i | 21µM
COc1ccc(-c2sc(Nc3ccccc3)n[n+]2C)c(C)c1C | i | i | i | 21µM | i | 21µM
CCc1ccc2[nH]c(=O)c(CN(Cc3ccccc3)Cc3nnnn3Cc3ccco3)cc2c1 | i | ? | i | ? | i | 16µM
COc1ccc(N(CC(=O)Nc2ccc(S(=O)(=O)N3CCOCC3)cc2)S(=O)(=O)c2ccccc2)cc1 | i | i | i | 16µM | i | 18µM
CCOc1ccc(C(=O)NCC(c2ccc3c(c2)OCO3)N2CCN(C)CC2)cc1 (configuration not stated) | nt | nt | i | i | i | i
COCCCNC(=O)c1ccc2c(c1)ncn2-c1ccc(C)cc1C | i | i | i | ? | i | i
Cc1ccc(C(C(=O)NC2CCCCC2)N(C(=O)c2csnn2)C2CC2)cc1 (configuration not stated) | i | i | i | ? | i | ?
COc1ccc(C(CCNC(C)c2ccccc2)C(C)C)cc1 (configuration not stated) | ? | ? | ? | ? | i | 16.4µM
O=C1CCCN1c1ccc(S(=O)(=O)Nc2ccc3c(c2)OCCO3)cc1 | 5µM | ? | i | 3.3µM | i | 2.9µM
CC(C)Oc1ccc(CNC(=O)c2ccc3c(c2)nc2n3CCCCC2)cc1 | nt | nt | i | ? | i | ?
O=c1c2c(nc3c(-c4ccc(Cl)cc4)c[nH]n13)CCCC2 | ? | 7.1µM | ? | 3.5µM | i | 4µM
CC(C)CC(=O)N1CCN(C(=O)c2cccc(F)c2)CC1 | i | i[9.24 µM] | i | i | i | i
O=C(CN1C(=O)NC2(CCCCCC2)C1=O)Nc1ccc2c(c1)CCC2 | i | i | i | ? | i | 12µM
CCOc1ccccc1C(=O)N(Cc1cc(OC)c(OC)c(OC)c1)c1ccccn1 | nt | nt | i | 18µM | i | ?
COc1ccc(N(CC(=O)NC2CC3CCC2C3)S(=O)(=O)c2ccc(C)cc2)cc1Cl (configuration not stated) | i | i | i | ? | i | 23µM
CCOc1ccccc1N1CCN(C(=O)c2ccc3[nH]c4c(c3c2)CCCC4)CC1 | ? | ? | i | 21µM | i | ?
CCOc1ccc(S(=O)(=O)N2CCCC(C(=O)NCc3cccnc3)C2)cc1 (configuration not stated) | i | i | i | i | i | ?
OCCOc1ccc(CN2CCN(CCCc3ccccc3)C(CCO)C2)cc1 (configuration not stated) | i | i | i | i | i | i
CCNC(=S)Nc1ccc(Cl)c(C(F)(F)F)c1 | i | i | ? | i | i | 23µM
